Results reported in the supplement of paper PMC11006884.
The full data set covers some 6,500 targets. This sample favours those with a hit. About 2% of all pairs of compound and target were hits. Unmarked numbers belong to inactive results.

compound: COC(=O)C#Cc1ccccc1 [methyl 3-phenylpropiolate]; assay: log2 ratio of iodoacetamide-alkyne labeling of the cysteine site, DMSO over compound (competition); higher = stronger covalent engagement of the cysteine by the compound, active = 1 or more; conditions: 500 µM; treatment time 1 h; system: HEK293T cell lysate
In short: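 After 1 h at ambient temperature with vehicle or electrophile (500 µM), HEK293T lysate (2 mg/mL) was labelled for 1 h with iodoacetamide alkyne and clicked to sCIP-TMT reagents. Pooled samples were trypsin-digested overnight at 37 °C, streptavidin-enriched, acid-eluted and analysed by Orbitrap Eclipse LC-MS/MS with FAIMS, then quantified in FragPipe over three replicates with duplicate channels. A cysteine's log2 competition ratio is its mean control-channel over mean compound-channel reporter intensity. Cysteines quantified in only one replicate were not included.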

Sequence of UniProt Q01518 (Q01518 whole entry): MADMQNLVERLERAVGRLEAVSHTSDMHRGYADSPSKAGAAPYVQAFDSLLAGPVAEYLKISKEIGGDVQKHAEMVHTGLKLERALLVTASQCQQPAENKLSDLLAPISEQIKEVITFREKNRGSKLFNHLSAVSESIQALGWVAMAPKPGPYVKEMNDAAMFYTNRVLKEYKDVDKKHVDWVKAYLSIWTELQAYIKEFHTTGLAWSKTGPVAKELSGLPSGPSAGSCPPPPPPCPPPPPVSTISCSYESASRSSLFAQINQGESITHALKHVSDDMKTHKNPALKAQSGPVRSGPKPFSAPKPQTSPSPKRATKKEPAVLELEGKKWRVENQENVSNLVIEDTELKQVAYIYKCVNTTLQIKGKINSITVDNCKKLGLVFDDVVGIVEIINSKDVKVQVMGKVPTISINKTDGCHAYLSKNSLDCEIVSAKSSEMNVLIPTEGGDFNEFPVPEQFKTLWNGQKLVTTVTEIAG
Sequence of UniProt Q14692 (Q14692 whole entry, looked up): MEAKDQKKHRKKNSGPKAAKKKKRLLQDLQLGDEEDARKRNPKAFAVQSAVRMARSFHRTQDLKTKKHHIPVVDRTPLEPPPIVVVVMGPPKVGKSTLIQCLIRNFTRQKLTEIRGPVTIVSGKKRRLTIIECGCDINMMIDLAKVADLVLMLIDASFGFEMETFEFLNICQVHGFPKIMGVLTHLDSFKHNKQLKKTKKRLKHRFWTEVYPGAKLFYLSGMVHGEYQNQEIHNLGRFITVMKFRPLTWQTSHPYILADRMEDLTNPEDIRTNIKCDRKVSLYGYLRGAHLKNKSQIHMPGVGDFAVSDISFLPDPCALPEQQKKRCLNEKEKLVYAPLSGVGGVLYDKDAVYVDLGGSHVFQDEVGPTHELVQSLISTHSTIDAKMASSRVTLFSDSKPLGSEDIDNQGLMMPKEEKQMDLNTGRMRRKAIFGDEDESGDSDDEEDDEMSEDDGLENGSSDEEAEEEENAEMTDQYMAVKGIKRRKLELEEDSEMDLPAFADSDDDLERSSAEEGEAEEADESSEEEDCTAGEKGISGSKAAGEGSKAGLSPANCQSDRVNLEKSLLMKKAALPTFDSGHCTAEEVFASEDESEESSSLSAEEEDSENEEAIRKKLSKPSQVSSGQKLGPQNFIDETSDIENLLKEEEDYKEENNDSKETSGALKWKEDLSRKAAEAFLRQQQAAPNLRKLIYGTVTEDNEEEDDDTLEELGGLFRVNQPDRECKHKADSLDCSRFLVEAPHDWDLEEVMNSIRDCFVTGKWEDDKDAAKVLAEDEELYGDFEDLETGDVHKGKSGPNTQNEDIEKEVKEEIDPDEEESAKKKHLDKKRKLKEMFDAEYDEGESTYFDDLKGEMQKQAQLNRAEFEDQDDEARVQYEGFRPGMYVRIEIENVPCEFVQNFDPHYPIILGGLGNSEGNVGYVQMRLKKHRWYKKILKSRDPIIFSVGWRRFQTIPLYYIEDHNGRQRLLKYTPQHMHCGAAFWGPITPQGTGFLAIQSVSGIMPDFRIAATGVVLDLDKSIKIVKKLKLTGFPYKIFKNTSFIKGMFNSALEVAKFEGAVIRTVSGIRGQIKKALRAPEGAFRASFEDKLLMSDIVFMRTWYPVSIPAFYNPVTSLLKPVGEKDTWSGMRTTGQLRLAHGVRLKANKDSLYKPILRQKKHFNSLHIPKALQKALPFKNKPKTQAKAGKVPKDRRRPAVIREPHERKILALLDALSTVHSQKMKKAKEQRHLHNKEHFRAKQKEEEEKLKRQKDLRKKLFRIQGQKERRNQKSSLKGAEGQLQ
Sequence of UniProt P55265 (P55265 whole entry, looked up): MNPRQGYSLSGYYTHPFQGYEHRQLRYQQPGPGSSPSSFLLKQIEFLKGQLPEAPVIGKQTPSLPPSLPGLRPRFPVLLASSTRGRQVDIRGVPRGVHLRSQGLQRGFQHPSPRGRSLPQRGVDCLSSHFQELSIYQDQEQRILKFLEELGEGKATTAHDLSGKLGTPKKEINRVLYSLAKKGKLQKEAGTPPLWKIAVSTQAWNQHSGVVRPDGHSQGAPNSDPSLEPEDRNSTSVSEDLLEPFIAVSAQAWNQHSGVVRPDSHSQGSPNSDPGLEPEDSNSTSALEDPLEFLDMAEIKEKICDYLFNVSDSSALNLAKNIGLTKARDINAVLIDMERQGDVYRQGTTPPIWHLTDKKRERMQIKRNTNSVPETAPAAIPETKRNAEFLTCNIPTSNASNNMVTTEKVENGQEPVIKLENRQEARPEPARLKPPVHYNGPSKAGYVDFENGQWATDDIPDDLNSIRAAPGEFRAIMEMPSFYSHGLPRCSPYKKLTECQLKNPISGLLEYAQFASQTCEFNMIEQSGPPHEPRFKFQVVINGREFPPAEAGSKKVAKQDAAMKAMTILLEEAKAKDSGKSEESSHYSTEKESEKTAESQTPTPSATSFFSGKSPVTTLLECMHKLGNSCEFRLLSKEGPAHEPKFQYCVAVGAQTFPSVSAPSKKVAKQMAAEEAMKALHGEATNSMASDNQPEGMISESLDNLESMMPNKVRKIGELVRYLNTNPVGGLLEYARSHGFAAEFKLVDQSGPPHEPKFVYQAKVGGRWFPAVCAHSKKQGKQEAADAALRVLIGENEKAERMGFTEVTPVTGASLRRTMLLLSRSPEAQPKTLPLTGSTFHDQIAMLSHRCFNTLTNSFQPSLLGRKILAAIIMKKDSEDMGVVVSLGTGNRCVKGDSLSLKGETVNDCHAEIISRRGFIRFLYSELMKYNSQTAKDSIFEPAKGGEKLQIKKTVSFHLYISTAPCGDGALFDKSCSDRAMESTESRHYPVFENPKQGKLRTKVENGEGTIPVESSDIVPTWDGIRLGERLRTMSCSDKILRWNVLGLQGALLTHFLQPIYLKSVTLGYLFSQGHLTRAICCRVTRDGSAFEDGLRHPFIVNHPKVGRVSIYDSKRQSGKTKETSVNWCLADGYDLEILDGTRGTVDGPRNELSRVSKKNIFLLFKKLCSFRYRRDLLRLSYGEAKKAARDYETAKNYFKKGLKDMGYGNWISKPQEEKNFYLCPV
Sequence of UniProt Q02952 (Q02952 whole entry, looked up): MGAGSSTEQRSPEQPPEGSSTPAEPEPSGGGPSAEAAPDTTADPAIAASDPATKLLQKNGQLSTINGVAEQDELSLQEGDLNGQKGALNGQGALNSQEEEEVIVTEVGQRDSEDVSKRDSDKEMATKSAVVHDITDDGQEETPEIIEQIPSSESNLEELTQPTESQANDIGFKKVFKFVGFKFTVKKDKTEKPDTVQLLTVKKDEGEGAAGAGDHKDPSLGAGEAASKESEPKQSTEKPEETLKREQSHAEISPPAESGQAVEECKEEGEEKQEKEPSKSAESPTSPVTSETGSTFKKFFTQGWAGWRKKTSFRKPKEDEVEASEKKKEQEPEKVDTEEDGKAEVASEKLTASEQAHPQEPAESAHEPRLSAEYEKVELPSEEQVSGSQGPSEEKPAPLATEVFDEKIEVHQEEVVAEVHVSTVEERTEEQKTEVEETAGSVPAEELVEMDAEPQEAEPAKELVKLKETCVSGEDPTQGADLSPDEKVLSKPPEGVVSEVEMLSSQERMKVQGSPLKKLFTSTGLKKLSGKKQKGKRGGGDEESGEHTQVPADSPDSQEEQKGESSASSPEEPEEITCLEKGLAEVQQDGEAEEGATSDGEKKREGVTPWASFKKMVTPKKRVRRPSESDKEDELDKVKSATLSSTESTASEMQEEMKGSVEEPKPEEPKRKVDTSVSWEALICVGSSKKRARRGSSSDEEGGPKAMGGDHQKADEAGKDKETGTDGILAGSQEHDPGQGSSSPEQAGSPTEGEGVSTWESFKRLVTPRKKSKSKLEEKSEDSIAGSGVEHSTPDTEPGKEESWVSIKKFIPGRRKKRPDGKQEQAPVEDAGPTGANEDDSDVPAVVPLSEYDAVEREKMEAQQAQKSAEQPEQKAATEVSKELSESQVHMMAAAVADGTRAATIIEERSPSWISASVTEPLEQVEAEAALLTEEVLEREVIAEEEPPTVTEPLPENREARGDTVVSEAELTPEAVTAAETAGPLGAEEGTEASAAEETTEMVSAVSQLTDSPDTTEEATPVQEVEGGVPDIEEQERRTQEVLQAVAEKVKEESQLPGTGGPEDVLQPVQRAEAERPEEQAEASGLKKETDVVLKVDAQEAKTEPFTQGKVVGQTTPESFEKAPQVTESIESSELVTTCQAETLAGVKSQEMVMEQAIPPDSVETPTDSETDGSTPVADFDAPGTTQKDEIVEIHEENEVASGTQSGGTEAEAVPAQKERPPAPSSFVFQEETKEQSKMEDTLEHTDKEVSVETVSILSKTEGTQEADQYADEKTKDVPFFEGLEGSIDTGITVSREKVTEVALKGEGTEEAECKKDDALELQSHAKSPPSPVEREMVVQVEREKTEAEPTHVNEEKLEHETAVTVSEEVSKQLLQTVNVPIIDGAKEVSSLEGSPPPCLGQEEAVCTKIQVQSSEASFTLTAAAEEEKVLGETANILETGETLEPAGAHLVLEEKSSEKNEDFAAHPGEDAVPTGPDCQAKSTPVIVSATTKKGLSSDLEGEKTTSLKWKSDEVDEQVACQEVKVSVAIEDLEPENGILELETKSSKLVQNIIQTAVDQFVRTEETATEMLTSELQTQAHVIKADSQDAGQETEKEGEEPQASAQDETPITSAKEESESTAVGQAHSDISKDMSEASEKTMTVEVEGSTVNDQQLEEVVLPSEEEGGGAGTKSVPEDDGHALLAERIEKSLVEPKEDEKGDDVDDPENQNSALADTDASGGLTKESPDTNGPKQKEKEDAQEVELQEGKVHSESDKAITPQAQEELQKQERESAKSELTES
Sequence of UniProt Q13162 (Q13162 whole entry, looked up): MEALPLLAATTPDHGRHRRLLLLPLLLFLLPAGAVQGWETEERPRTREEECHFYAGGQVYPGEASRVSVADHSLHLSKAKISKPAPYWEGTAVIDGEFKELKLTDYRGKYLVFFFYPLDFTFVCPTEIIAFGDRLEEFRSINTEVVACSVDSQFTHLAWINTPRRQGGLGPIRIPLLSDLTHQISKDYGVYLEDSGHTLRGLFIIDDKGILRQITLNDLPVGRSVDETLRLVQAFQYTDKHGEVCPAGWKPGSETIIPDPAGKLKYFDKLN

Target | log2 ratio of iodoacetamide-alkyne labeling
NUP98 C1027 (UniProt P52948) | 0.378
MAP7D1 C361 (UniProt Q3KQU3) | 1.65 (active)
SPCS2 C26 (UniProt Q15005) | 1.62 (active)
MAP7D1 C373 (UniProt Q3KQU3) | 0.815
UniProt P55072_C209 | 0.132
DLGAP5 C129 (UniProt Q15398) | 1.38 (active)
PTPN13 C937 (UniProt Q12923) | 0.773
PRDX4 C51 (UniProt Q13162) | 1.66 (active)
UniProt Q15365_C158 | 0.366
ADAR C649 (UniProt P55265) | 0.375
GABPB1 C331 (UniProt Q06547) | 0.198
PDCD11 C151 (UniProt Q14690) | 0.508
MORC3 C619 (UniProt Q14149) | 0.279
TARBP1 C483 (UniProt Q13395) | 1.21 (active)
UniProt Q02750_C376 | -0.129
UBE2V1 C144 (UniProt Q13404) | 0.136
FHL1 C10 (UniProt Q13642) | -0.136
LGALS3BP C489 (UniProt Q08380) | 1.72 (active)

Target | log2 ratio of iodoacetamide-alkyne labeling
UniProt Q05655_C127 | 0.196
LAGE3 C23 (UniProt Q14657) | 0.594
AKAP12 C1399 (UniProt Q02952) | 1.16 (active)
PDS5A C581 (UniProt Q29RF7) | 0.744
UniProt Q02930_C80 | 1.09 (active)
AP1B1 C129 (UniProt Q10567) | 0.414
PPP5C C452 (UniProt P53041) | 0.0827
CAP1 C93 (UniProt Q01518) | 0.152
SEC23A C432 (UniProt Q15436) | 0.163
SUCLG1 C172 (UniProt P53597) | 1.72 (active)
DST C7524 (UniProt Q03001) | 0.174
EEA1 C1405 (UniProt Q15075) | 0.0817
UniProt Q16512_C602 | 0.0536
BMS1 C895 (UniProt Q14692) | 0.11
SPTAN1 C1930 (UniProt Q13813) | 0.167
FOXK1 C254 (UniProt P85037) | 1.18 (active)
CNBP C140 (UniProt P62633) | 0.134
